Our source for the binding signal values is PMC7862700, “An all-to-all approach to the identification of sequence-specific readers for epigenetic DNA modifications on cytosine”.

What all share (assay): DAPPL (digital affinity profiling via proximity ligation, sequencing); 10 mM Tris-HCl pH 7.5, 50 mM NaCl, 1 mM DTT, 4% glycerol, room temperature, 30 min; GST-TFs on glutathione beads, 16-mer random dsDNA library, 0.1% formaldehyde crosslink after washing; high values mean tight binding
The target of one assay is T1, FEV (Homo sapiens, UniProt Q99581 1-238).
T1 sequence: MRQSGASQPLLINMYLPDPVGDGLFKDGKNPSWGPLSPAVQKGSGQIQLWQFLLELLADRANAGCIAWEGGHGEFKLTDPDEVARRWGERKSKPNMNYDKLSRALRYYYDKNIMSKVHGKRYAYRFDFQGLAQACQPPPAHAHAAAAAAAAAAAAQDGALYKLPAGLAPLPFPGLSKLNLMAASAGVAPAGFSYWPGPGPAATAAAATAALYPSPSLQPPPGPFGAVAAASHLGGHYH
To be noted: protein: recombinant; tags: N-terminal GST; dsDNA, one strand shown. A digest of the protocol:
(§1)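 Binding signal is given per hexamer as its read frequency for a factor divided by its frequency in the tag-only sample. GST-fused human transcription factors were expressed in yeast, captured on glutathione beads, barcoded with DNA and pooled with that sample, then incubated with 200 nmole of a 16-mer random double-stranded DNA library in Tris/NaCl/DTT/glycerol buffer for 30 min at room temperature. The pools were then washed, crosslinked, proximity-ligated, amplified by PCR and sequenced on an Illumina NextSeq500.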

In the next assay the target is ETV5 (Homo sapiens, UniProt P41161 1-510). To be noted: protein: recombinant; tags: N-terminal GST; dsDNA, one strand shown. The gist of the method: as §1
The target of the next assay is HSF1 (Homo sapiens, UniProt Q00613 1-529). As to conditions: protein: recombinant; tags: N-terminal GST; chain copies: 3; dsDNA, one strand shown. A digest of the protocol: as §1
The target of a further assay is T2, SPIC (Homo sapiens, UniProt Q8N5J4 1-248).
T2 sequence: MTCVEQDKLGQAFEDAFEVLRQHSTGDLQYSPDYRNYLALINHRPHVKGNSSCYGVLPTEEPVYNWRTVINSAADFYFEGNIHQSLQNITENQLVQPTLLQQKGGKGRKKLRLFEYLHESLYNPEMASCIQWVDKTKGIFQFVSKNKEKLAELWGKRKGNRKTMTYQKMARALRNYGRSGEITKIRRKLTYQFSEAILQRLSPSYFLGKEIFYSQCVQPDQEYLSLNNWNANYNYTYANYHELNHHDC
To be noted: protein: recombinant; tags: N-terminal GST; dsDNA, one strand shown. The gist of the method:
as §1

The target of another assay is ELF4 (Homo sapiens, UniProt Q99607 1-663). As to conditions: protein: recombinant; tags: N-terminal GST; dsDNA, one strand shown. The gist of the method: as §1
Another assay addresses T3, ELK4 (Homo sapiens, UniProt P28324-2 1-405).
T3 sequence: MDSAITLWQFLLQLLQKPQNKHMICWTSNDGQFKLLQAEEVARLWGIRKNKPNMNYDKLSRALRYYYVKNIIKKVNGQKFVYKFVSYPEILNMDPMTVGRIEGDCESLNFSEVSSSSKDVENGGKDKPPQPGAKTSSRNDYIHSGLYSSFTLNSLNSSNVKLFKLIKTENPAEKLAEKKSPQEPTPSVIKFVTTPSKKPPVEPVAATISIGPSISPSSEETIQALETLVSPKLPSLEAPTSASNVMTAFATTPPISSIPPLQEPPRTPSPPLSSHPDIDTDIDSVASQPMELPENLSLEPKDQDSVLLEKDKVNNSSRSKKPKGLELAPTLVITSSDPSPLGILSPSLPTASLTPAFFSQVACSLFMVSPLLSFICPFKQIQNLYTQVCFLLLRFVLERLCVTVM
To be noted: protein: recombinant; tags: N-terminal GST; dsDNA, one strand shown. A digest of the protocol:
as §1

The next assay deals with T4, ETV2 (Homo sapiens, UniProt O00321 1-342).
T4 sequence: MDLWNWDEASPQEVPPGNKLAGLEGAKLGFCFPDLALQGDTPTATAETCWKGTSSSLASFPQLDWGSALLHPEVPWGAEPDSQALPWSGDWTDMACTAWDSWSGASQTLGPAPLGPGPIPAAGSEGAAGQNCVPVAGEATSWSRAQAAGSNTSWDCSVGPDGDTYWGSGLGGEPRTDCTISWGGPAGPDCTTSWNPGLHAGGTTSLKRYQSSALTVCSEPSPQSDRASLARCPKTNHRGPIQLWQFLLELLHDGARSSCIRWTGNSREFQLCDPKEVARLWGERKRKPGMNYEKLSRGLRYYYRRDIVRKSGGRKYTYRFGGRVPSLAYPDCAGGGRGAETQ
To be noted: protein: recombinant; tags: N-terminal GST; dsDNA, one strand shown. A digest of the protocol: as §1

For the next assay, the target named is T5, ELF3 (Homo sapiens, UniProt P78545 1-371).
T5 sequence: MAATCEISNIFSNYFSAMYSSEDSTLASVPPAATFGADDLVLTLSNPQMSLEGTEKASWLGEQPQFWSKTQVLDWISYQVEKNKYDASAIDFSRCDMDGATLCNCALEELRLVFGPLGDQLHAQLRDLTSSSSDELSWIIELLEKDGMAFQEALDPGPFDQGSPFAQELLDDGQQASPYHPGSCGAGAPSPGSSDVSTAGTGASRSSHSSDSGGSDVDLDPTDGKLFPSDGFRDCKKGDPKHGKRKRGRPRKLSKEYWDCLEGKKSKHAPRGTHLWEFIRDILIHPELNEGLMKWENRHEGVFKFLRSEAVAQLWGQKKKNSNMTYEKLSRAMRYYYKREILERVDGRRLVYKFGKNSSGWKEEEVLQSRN
As to conditions: protein: recombinant; tags: N-terminal GST; dsDNA, one strand shown. A digest of the protocol: as §1

Another assay has as its target CRX (Homo sapiens, UniProt O43186 1-299). To be noted: protein: recombinant; tags: N-terminal GST; dsDNA, one strand shown. The gist of the method:
as §1

A further assay deals with ETV1 (Homo sapiens, UniProt P50549 1-477). To be noted: protein: recombinant; tags: N-terminal GST; dsDNA, one strand shown. A digest of the protocol:
as §1

Another assay has as its target T6, ERF (Homo sapiens, UniProt P50548 1-548).
T6 sequence: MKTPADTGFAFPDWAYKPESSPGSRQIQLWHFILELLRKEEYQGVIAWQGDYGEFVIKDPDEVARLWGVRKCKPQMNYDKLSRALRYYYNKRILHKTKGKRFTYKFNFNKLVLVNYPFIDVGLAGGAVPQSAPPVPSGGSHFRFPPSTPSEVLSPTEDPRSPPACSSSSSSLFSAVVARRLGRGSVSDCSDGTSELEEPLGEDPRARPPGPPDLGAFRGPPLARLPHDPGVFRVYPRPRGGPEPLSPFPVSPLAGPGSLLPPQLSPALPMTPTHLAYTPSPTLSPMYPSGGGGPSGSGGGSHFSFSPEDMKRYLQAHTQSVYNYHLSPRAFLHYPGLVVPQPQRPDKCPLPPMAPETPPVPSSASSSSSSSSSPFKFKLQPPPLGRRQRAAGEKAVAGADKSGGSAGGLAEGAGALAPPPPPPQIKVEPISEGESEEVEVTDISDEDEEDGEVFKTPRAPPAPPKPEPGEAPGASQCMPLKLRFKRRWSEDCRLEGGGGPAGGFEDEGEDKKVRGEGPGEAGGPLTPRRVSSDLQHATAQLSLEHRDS
To be noted: protein: recombinant; tags: N-terminal GST; dsDNA, one strand shown. The gist of the method:
as §1

A further assay has as its target T7, ETV3L (Homo sapiens, UniProt Q6ZN32 1-361).
T7 sequence: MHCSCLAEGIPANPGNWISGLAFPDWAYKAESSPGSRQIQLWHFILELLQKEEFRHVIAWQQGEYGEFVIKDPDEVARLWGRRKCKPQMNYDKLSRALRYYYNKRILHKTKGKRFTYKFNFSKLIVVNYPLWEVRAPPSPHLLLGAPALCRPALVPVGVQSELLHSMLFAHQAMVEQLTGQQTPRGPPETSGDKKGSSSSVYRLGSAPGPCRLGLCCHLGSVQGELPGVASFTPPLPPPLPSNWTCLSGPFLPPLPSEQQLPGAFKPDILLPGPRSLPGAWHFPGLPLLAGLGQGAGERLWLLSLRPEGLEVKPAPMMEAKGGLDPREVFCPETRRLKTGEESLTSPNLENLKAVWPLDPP
As to conditions: protein: recombinant; tags: N-terminal GST; dsDNA, one strand shown. The gist of the method: as §1

In a further assay the target is T8, ETS2 (Homo sapiens, UniProt P15036 1-469).
T8 sequence: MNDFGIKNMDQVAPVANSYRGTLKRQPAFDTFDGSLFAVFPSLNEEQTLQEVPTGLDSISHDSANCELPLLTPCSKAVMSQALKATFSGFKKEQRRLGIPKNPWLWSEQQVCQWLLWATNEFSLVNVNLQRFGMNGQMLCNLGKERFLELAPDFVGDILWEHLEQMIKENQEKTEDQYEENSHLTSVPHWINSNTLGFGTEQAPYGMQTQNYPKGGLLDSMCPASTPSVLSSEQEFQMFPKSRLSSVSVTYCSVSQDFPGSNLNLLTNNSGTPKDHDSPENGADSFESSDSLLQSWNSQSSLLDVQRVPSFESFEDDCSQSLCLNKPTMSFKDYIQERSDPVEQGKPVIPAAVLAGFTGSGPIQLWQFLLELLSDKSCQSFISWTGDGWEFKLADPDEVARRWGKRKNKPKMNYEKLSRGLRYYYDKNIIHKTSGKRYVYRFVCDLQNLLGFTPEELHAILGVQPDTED
As to conditions: protein: recombinant; tags: N-terminal GST; dsDNA, one strand shown. The gist of the method: as §1

The next assay deals with T9, SPDEF (Homo sapiens, UniProt O95238 1-335).
T9 sequence: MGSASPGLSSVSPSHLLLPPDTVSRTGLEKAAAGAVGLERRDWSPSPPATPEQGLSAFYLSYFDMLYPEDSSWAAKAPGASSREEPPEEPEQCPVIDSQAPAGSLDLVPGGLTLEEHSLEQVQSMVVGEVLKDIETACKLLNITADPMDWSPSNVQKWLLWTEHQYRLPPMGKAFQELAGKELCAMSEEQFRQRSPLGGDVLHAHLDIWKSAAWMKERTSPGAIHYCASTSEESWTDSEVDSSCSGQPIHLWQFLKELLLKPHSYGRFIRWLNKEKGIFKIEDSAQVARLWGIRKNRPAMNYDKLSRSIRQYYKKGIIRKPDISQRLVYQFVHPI
To be noted: protein: recombinant; tags: N-terminal GST; dsDNA, one strand shown. A digest of the protocol:
as §1

For the next assay, the target named is T10, ETV7 (Homo sapiens, UniProt Q9Y603 1-341).
T10 sequence: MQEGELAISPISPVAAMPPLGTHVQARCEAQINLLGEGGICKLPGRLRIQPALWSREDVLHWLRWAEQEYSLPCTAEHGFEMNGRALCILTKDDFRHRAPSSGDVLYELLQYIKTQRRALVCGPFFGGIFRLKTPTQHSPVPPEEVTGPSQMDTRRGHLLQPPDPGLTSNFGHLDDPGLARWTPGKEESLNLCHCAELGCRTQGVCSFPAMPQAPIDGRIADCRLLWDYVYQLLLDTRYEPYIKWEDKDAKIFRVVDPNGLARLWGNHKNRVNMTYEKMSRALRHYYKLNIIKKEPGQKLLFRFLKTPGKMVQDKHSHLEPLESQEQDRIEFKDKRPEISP
To be noted: protein: recombinant; tags: N-terminal GST; dsDNA, one strand shown. A digest of the protocol: as §1

The target of a further assay is T11, ELF5 (Homo sapiens, UniProt Q9UKW6-2 1-255).
T11 sequence: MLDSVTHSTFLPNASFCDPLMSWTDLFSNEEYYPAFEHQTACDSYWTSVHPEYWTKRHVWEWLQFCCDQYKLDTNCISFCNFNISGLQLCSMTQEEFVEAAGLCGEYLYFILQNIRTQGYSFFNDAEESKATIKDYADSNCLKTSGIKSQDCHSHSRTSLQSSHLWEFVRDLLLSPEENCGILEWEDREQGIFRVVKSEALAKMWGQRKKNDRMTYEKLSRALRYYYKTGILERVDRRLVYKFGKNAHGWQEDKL
To be noted: protein: recombinant; tags: N-terminal GST; dsDNA, one strand shown. A digest of the protocol: as §1

Another assay concerns the target T12, ETV3 (Homo sapiens, UniProt P41162-2 1-143).
T12 sequence: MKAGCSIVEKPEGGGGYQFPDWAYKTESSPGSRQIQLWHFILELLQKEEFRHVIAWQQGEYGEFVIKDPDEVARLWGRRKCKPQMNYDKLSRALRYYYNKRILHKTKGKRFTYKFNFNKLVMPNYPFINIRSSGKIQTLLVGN
As to conditions: protein: recombinant; tags: N-terminal GST; dsDNA, one strand shown. The gist of the method: as §1

The next assay concerns the target ETV6 (Homo sapiens, UniProt P41212 1-452). To be noted: protein: recombinant; tags: N-terminal GST; dsDNA, one strand shown. A digest of the protocol: as §1

Sequence of ELF4 (Q99607 whole entry): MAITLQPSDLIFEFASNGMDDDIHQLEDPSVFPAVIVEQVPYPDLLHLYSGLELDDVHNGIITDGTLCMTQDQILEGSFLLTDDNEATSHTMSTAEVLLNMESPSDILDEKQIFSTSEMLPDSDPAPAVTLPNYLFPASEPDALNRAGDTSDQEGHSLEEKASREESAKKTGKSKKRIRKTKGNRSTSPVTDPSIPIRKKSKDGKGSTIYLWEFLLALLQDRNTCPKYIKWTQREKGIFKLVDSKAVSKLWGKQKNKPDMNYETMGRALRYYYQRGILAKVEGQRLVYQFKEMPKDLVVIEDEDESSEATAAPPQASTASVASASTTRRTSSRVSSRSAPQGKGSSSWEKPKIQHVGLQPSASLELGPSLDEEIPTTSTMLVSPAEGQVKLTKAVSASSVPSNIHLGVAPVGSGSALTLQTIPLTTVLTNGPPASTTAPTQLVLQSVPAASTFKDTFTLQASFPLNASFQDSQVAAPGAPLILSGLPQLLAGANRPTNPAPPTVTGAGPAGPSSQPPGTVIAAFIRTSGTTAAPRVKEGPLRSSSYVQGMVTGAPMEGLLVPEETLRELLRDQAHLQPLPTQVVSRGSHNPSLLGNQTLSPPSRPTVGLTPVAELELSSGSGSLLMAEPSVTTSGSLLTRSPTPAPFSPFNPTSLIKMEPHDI
Sequence of HSF1 (Q00613 whole entry): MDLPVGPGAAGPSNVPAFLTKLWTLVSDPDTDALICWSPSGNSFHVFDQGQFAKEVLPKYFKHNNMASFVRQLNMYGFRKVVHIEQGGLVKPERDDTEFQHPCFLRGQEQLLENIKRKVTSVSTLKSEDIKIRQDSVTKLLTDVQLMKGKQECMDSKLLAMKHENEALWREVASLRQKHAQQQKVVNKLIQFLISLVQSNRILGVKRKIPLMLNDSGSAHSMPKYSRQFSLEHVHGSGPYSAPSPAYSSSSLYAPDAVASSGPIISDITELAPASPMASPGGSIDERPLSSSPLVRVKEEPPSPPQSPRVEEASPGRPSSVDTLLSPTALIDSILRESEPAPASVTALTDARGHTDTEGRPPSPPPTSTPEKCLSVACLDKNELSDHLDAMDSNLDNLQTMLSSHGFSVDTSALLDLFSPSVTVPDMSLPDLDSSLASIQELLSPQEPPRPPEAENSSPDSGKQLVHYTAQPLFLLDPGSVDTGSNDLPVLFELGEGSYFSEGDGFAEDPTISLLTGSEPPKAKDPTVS
Sequence of ETV6 (P41212 whole entry): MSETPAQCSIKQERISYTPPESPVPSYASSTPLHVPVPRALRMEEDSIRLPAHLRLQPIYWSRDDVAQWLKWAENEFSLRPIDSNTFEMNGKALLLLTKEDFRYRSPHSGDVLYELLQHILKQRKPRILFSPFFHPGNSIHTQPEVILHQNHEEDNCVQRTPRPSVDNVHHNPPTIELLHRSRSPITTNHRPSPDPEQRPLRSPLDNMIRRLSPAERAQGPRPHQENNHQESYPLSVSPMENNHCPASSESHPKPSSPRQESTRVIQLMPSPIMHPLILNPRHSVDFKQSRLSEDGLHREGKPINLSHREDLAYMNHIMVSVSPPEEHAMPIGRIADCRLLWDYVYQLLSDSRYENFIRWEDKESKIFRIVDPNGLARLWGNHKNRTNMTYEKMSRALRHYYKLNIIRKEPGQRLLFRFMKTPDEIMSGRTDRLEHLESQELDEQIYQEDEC
Sequence of ETV5 (P41161 whole entry): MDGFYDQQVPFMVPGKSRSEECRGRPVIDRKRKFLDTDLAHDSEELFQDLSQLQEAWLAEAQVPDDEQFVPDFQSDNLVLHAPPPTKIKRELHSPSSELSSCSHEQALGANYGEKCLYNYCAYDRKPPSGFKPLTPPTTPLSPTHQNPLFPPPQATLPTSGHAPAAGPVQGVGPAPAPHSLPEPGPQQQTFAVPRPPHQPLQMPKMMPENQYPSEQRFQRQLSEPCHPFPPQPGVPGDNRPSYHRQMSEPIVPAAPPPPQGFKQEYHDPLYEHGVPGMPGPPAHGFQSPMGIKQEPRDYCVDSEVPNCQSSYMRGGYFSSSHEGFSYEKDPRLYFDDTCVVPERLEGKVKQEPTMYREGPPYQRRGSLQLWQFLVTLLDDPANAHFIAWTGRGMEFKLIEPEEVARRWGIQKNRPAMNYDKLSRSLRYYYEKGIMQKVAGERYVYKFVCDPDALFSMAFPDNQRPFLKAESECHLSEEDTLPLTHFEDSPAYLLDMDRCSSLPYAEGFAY
Sequence of ETV1 (P50549 whole entry): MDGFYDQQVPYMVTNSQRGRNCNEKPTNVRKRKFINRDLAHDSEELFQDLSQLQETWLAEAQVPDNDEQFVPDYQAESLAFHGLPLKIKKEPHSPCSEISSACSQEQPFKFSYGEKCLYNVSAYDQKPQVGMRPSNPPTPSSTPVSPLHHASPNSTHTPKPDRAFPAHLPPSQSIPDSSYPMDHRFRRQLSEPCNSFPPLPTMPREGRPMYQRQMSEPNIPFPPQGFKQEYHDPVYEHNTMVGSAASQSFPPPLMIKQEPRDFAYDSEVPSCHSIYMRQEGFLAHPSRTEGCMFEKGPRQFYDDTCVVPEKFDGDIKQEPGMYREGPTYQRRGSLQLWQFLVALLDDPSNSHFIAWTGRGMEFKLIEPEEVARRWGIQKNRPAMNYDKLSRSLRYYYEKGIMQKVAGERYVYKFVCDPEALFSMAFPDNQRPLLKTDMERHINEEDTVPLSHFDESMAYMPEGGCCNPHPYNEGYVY
Sequence of CRX (O43186 whole entry): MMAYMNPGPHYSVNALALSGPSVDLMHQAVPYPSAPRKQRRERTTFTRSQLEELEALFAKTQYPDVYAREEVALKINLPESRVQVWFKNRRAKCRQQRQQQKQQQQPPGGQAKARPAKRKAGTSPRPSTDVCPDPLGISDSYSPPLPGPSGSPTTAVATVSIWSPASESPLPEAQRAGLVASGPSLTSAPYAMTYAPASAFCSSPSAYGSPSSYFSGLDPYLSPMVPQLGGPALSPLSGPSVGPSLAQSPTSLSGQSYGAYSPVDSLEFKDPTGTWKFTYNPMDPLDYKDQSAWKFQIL

Regarding CCTTTT, the binding signal in the assay with FEV is 1.68 fold enrichment (6-mer frequency, TF over GST control); with ETV5 it was 1.56 fold enrichment (6-mer frequency, TF over GST control); with HSF1 it was 1.37 fold enrichment (6-mer frequency, TF over GST control); with SPIC it was 1.83 fold enrichment (6-mer frequency, TF over GST control); with ELF4 it was 1.64 fold enrichment (6-mer frequency, TF over GST control); with ELK4 it was 1.58 fold enrichment (6-mer frequency, TF over GST control). The binding signal with ETV2 was 1.38 fold enrichment (6-mer frequency, TF over GST control); in the assay with ELF3, 1.68 fold enrichment (6-mer frequency, TF over GST control); with CRX it was 1.36 fold enrichment (6-mer frequency, TF over GST control); with ETV1, 1.6 fold enrichment (6-mer frequency, TF over GST control); with ERF it was 1.65 fold enrichment (6-mer frequency, TF over GST control); with ETV3L it was 1.69 fold enrichment (6-mer frequency, TF over GST control). Further, the binding signal is 1.46 fold enrichment (6-mer frequency, TF over GST control) in the assay with ETS2; 1.55 fold enrichment (6-mer frequency, TF over GST control) in the assay with SPDEF; 1.53 fold enrichment (6-mer frequency, TF over GST control) in the assay with ETV7; 1.61 fold enrichment (6-mer frequency, TF over GST control) in the assay with ELF5; 1.55 fold enrichment (6-mer frequency, TF over GST control) with ETV3; 1.67 fold enrichment (6-mer frequency, TF over GST control) with ETV6.
